Screening data as filed in PubChem.
Many of the other results were omitted from the sample, so hits are more common in it than they were.
NS1 inh – influenza NS1 inhibition. Potency, µM (highest dose often 46.1 µM), inactives show at the highest dose activity, positive = more growth. actives 0.4% (n = 270,000). AID 2326; calls by dose curve; note: potency is the fitted concentration of half-maximal effect; actives are rising curves; nearly all actives have a fitted effect of over 50% in size
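Growth recovery, yeast-based: influenza A NS1 expressed in S. cerevisiae causes slow growth, and suppressors are detected by OD600. The parent strain without NS1 is used as positive control.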
AmpC inh detg – inhibitors of E. coli AmpC beta-lactamase with detergent; AmpC hydrolysis of nitrocefin, absorbance 480 nm, 0.01% Triton; Potency, µM (series often up to 114 µM), for inactives: at the top dose activity change, negative = inhibition, most hits filed as inhibitors; actives 0.041% (n = 370,000); P00811;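 note: potency is the fitted concentration of half-maximal effect; 0% = no-compound wells and -100% = no-enzyme wells; nearly all actives have a fitted effect of over 25% in size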
Target sequence (P00811 whole entry, looked up): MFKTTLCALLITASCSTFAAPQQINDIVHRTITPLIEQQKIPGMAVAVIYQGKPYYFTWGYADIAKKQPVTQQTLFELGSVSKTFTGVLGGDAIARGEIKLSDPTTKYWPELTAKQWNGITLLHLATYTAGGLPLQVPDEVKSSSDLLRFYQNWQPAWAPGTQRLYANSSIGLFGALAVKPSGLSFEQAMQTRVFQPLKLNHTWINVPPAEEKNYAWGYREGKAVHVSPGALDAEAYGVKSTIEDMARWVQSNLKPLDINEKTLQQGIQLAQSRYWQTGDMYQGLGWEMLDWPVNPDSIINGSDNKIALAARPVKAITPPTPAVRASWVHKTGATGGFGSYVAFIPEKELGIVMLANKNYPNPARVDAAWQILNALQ
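AmpC (5.3 nM in the dispensed reagent) in 20 mM phosphate pH 7.0 with 0.01% (detergent screen) or 0.0001% Triton X-100 was preincubated with compounds for 15 min at room temperature. Nitrocefin was then added from an 800 uM solution, and hydrolysis was followed at 480 nm.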
CHX counter – counter-screen hit for Shiga toxin inhibitors, cycloheximide; cell reporter, cycloheximide protein synthesis inhibition counterscreen; max response, %; actives 12% (n = 300,000); AID 2314; in the data active = max response mostly above about 13%, no sharp cut-off; inactive = mostly below about 14%; note: read at 38.3 µM for the half of the compounds with a filed dose; 0% is about no effect
Shiga toxin inh – Shiga toxin inhibition | actives 9.2% (n = 290,000) | inhibition, % at 38.7 µM | Vero cells, Shiga toxin protein synthesis inhibition reporter | AID 2315; in the data active = inhibition mostly above about 28%, no sharp cut-off; inactive = mostly below about 43%; note: 0% is about no effect
AmpC inh no detg – blocks E. coli AmpC beta-lactamase in detergent-free assay; P00811; AmpC nitrocefin hydrolysis, absorbance 480 nm, 0.0001% Triton; Potency, µM (doses to about 57.1 µM), for the others: top-dose activity change, negative = inhibition, actives largely listed as inhibitors; actives 0.52% (n = 330,000); AID 485341;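 note: potency is the fitted concentration of half-maximal effect; plate controls were no compound for no effect and no enzyme for full effect; nearly all actives have a fitted effect of over 20% in size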
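AmpC (5.3 nM in the dispensed reagent) in 20 mM phosphate pH 7.0 with 0.01% (detergent screen) or 0.0001% Triton X-100 was preincubated with compounds for 15 min at room temperature. Nitrocefin was then added from an 800 uM solution, and hydrolysis was followed at 480 nm.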
Numbers without * were called inactive; i = inactive; ? = inconclusive; · = no result shown; [ ] = another dose, or the depositor's remark. Unless noted, calls come from the whole dose curve; as a rule, active = well fitted curve in the direction sought with a large enough effect; inconclusive = small, poorly fitted or top-dose-only effect, or another doubt; inactive = no such curve, though single readings can be large; an effect the other way counts as inactive or inconclusive.

SMILES	NS1 inh	AmpC inh detg	CHX counter	Shiga toxin inh	AmpC inh no detg
COc1cc(C2CC(=O)Oc3ccc(C(C)(C)C)cc32)cc(OC)c1OC (stereo not drawn)	·	·	-1.6	i	32.8%
O=C(Nc1ccc(Br)cc1C(=O)O)c1ccc2c(c1)C(=O)N(Cc1ccccc1)C2=O	-2.4%	-1.3%	34.0*	36.1*	-35.7%
COc1ccc(C(=O)Nc2ccccc2C(=O)NCC2CCCO2)cc1 (stereo not drawn)	-37.9%	-4.6%	-1.9	-3.0	-19.3%
Fc1ccc(CO/N=C/C2=C(Cl)c3ccccc3CC2)cc1	3.6%	?	12.2*	79.7*	-35.9%
Cc1ccc(CNC(=O)c2ccc(N3CCC4(CC3)CC(c3ccccc3)=NO4)c(NC(=O)c3ccc(Cl)c([N+](=O)[O-])c3)c2)cc1	·	-12.8%	·	·	-37.1%
CN(C)CCCN(C(=O)c1ccc(C(=O)c2ccccc2)cc1)c1nc2cc3c(cc2s1)OCCO3	-20.1%	-1.1%	-3.0	18.7	152.5%
Cc1cccc(CN2CCN(C(=O)Cc3ccccc3)CC2)c1	-5.8%	?	5.9	24.2	28.0%
Cc1cccc(N=c2oc3cc(O)ccc3cc2C(N)=O)c1	-78.6%	?	27.1*	38.8*	-0.2%
Cc1cc(N)n(-c2ccccn2)n1	0.1%	8.9%	17.4*	72.0*	2.1%
CC1(C)Cc2c(sc(NC(=O)Cc3ccccc3)c2C#N)CO1	-1.7%	-4.4%	0.8	23.9	-18.1%
Cc1cc(C(=O)N/N=C/c2cc([N+](=O)[O-])ccc2O)c2ccccc2n1	5.1%	-7.8%	-2.8	-1.9	-58.4%
Fc1ccccc1NC(=S)Nc1ccc(CN2CCOCC2)cc1	·	4.8%	22.8*	66.2*	-12.0%
O=C(O)c1ccc(N/N=C/c2ccc(OC(=O)c3ccccc3Cl)cc2)cc1	-12.8%	-1.0%	20.7*	19.4	-55.1%
COC(=O)C(Cc1ccc(O)cc1)N1Cc2ccccc2C1=O (stereo not drawn)	-0.1%	1.7%	40.7*	42.1*	-10.7%
COc1cc(/C=N/Nc2nc3ccccc3s2)cc([N+](=O)[O-])c1O	1.5%	2.4%	19.0*	56.0*	-40.4%
CC1=NN(C(=O)c2ccccc2)C(O)(c2ccc(Br)cc2)C1 (stereo not drawn)	-7.4%	-4.0%	43.6*	67.7*	-23.8%
O=[N+]([O-])c1cc(Cl)ccc1-c1nc(-c2ccncc2)no1	2.5%	3.1%	19.5	42.2*	-14.2%
CO/C=C\C=C/c1nnn(-c2ccc(Cl)cc2)n1	-44.6%	-4.9%	41.3*	70.4*	11.2µM*
NC(=O)C1CCN(CC(=O)N2N=CCC2c2ccccc2)CC1 (stereo not drawn)	-3.0%	13.4%	1.3	26.7	-2.0%
CCC(=O)NC(=S)NNC(=O)c1ccc(O)cc1	4.4%	-4.8%	23.3*	23.5	180.0%
COc1cc(NC(=O)Cc2nn(C)c(=O)c3ccccc23)cc(OC)c1OC	-8.4%	5.5%	19.7*	24.1	-16.8%
CC(C)C(=O)N1CCN(c2ccc(NC(=O)c3cccs3)cc2Cl)CC1	-8.4%	-0.2%	12.1	24.8*	-13.7%
O=C(N/N=C\c1cn[nH]c1-c1ccc(Cl)cc1)c1cccs1	3.6%	8.7%	36.1*	81.5*	-59.8%
NC(=O)CN1CCN(C(=O)Nc2ccccc2)CC1	-5.3%	-10.9%	-1.5	10.4	22.4µM*
COc1ccc(NS(=O)(=O)c2ccc3[nH]c4c(c3c2)CCCCC4)cc1	·	-9.2%	·	·	·
SMILES	NS1 inh	AmpC inh detg	CHX counter	Shiga toxin inh	AmpC inh no detg
COc1ccc(-n2nnnc2S(=O)(=O)Cc2ccc(C(=O)O)cc2)cc1	-43.2%	-13.1%	11.1	20.9	-9.9%
Cc1ccccc1OCCCC(=O)NC1CCCCC1	-7.8%	?	13.0*	·	0.2%
CC(Nc1ccc(Br)cc1)C(=O)N/N=C/c1ccccc1OCc1ccccc1 (stereo not drawn)	-1.3%	1.7%	-5.2	-6.4	-13.7%
O=C(/C=C/c1cccc(Br)c1)c1ccc2c(c1)OCO2	-4.6%	6.1%	25.4*	62.5*	-2.1%
O=C(O)Cc1sc(N/N=C\c2ccncc2)nc1-c1ccccc1	18.7%	3.8%	11.1	20.4	-18.5%
O=C(CSc1ccc2ccccc2c1)Nc1ccncc1	-102.5%	4.8%	-2.5	-14.2	-26.7%
COc1ccccc1CNC(=O)C(=O)NCC(c1ccco1)S(=O)(=O)c1cccs1 (stereo not drawn)	·	0.0%	·	·	·
S=C(Nc1cccc2ccccc12)NC1CCCCC1	·	?	40.3*	50.8*	-27.5%[11.4 µM]
Cc1cccc(-n2c(C)c(C)c3c(N)ncnc32)c1	20.1%	-3.6%	19.5*	19.2	-9.5%
O=C(COc1ncnc2sccc12)NC1CCCCC1	·	?	·	·	-3.8%
Cc1ccc(C)c(OCCCC(=O)NC2CCCCC2)c1	-7.6%	-12.2%	-1.1	·	5.2%
Cc1cc(N2CCCC2)ccc1/C=C1\NC(=S)N(C)C1=O	1.3%	-5.0%	21.4*	27.8	-8.5%
N#Cc1cccc(NC(=O)CNc2cc(S(=O)(=O)N3CCOCC3)ccc2N2CCCC2)c1	·	-2.8%	·	·	-16.1%
Cc1cc2c([nH]c3ccccc32)c2c1OC(C)(C)C=C2	2.1%	7.9%	47.0*	87.2*	-23.6%
CCOc1ccc(OCC)c(NC(=O)c2nnn(Cc3cc(Br)ccc3OC)c2N)c1	·	-14.6%	·	·	·
COC(=O)c1ccc(C2c3[nH]c4ccccc4c3C[C@H]3C(=O)N(C)CC(=O)N23)cc1 (stereo partly drawn)	-3.0%	0.0%	-4.2	-3.7	106.4%
CCCCSCCCNC(=O)c1cn(C)c2ccc(S(=O)(=O)N3CCCCC3)cc2c1=O	·	2.8%	·	·	·
Cc1ccc(NS(=O)(=O)c2ccc(C(=O)NCC3CCCO3)cc2)cc1 (stereo not drawn)	·	-1.5%	0.9	-11.8	-20.7%
O=C(COc1ccccc1)N1CCN(S(=O)(=O)c2cccs2)CC1	-1.4%	-3.2%	3.4	-1.5	-10.1%
CN1CCN(c2ccc(NC(=O)c3ccc(-c4ccc(Br)cc4)o3)cc2)CC1	4.7%	0.3%	8.6	50.0	-13.3%[2.29 µM]
Cc1nc(/C(N)=N/OC(=O)c2ccccc2Cl)c(C(F)(F)F)o1	-7.8%	5.5%	52.5*	91.3*	-11.1%
COc1ccc(/C=N\Nc2ncc(F)c(N3CCOCC3)n2)cc1OC	-7.3%	-6.0%	38.7*	73.3*	-25.5%
CCOc1ccc(N=C(/C(C(=O)C(=O)N2CCOCC2)=C(\O)c2ccccc2)c2ccccc2)cc1	-2.1%	?	53.0*	61.9*	-36.8%
COc1ccccc1N1CCN(C(=O)c2cc3cc(F)ccc3[nH]2)CC1	-7.1%	?	11.6	-6.3	-10.9%
O=C(Nc1ccccc1)c1ccccc1I	·	·	31.2*	42.5*	·
Cc1ccc(NC(=O)N2CCCC(c3nc(-c4ccc(F)cc4)no3)C2)cc1 (stereo not drawn)	-5.8%	?	15.1	59.9*	-3.6%
CN(C(=O)CC(=O)Nc1ccc(Cl)c(Cl)c1)c1ccccc1	·	?	11.6	23.3	6.5%
O=C(Nc1ccc(C(F)(F)F)cc1)OC1CN2CCC1CC2 (stereo not drawn)	-1.3%	-9.5%	31.9*	54.7*	-9.9%
O=C(O)c1ccc(S(=O)(=O)c2ccc3c(c2)C(=O)N(NC(=O)c2cccnc2)C3=O)cc1	1.8%	3.1%	23.6*	17.2	-18.8%
